# Data taken from PMC11062922 (Nature Chemical Biology, 2023).
# Where two headings read alike, the source gives them in different places.
# Tests used:
# Design in all cases: species or system human, MV4-11 + K-562 + COLO205 + SK-N-BE2 + OVCAR-8
# [1] = tested on: CSNK1D; settings: read-out: apparent Kd, n = 1
# [2] = tested on: GAK; settings: read-out: apparent Kd; compound concentrations: 100 nM and 1000 nM (sheet 'Samples'), CATDS: 0.103213597019934; n = 1
# [3] = tested on: GSK3B; settings: read-out: apparent Kd; compound concentrations: 100 nM and 1000 nM (sheet 'Samples'), CATDS: 7.0776673864894807E-2; n = 1
# [4] = tested on: MAPK10; settings: read-out: apparent Kd; compound concentrations: 100 nM and 1000 nM (sheet 'Samples'), CATDS: 9.6929032938047402E-2; n = 1
# [5] = tested on: MAPK14; settings: read-out: apparent Kd, compound concentrations: 100 nM and 1000 nM (sheet 'Samples'), n = 1
# [6] = tested on: MAPK9; settings: read-out: apparent Kd; compound concentrations: 100 nM and 1000 nM (sheet 'Samples'), CATDS: 0.22651523139433999; n = 1
# [7] = tested on: MAPKAPK2; settings: read-out: apparent Kd, n = 1
# [8] = tested on: NLK; settings: read-out: apparent Kd; compound concentrations: 100 nM and 1000 nM (sheet 'Samples'), CATDS: 6.7080565702130196E-2; n = 1
# [9] = tested on: PIK3CA; settings: read-out: apparent Kd; compound concentrations: 100 nM and 1000 nM (sheet 'Samples'), CATDS: 0.21860301841360499; n = 1
# [10] = tested on: PRKD2; settings: read-out: apparent Kd; compound concentrations: 100 nM and 1000 nM (sheet 'Samples'), CATDS: 7.4575323464079593E-2; n = 1
# [11] = tested on: PRKD3; settings: read-out: apparent Kd; compound concentrations: 100 nM and 1000 nM (sheet 'Samples'), CATDS: 5.9438089075158997E-2; n = 1
# [12] = tested on: RET; settings: read-out: apparent Kd, compound concentrations: 100 nM and 1000 nM (sheet 'Samples'), n = 1
# [13] = tested on: DDR1; settings: read-out: apparent Kd, n = 1
# [14] = tested on: HCK; settings: read-out: apparent Kd; compound concentrations: 100 nM and 1000 nM (sheet 'Samples'), CATDS: 9.2745081986231104E-2; n = 1
# [15] = tested on: IRAK3; settings: read-out: apparent Kd; compound concentrations: 100 nM and 1000 nM (sheet 'Samples'), CATDS: 7.7549132648748395E-2; n = 1
# [16] = tested on: LYN; settings: read-out: apparent Kd; compound concentrations: 100 nM and 1000 nM (sheet 'Samples'), CATDS: 7.2911258996188402E-2; n = 1
# [17] = tested on: MAPK11; settings: read-out: apparent Kd; compound concentrations: 100 nM and 1000 nM (sheet 'Samples'), CATDS: 7.9880632684471306E-2; n = 1
# [18] = tested on: PIP4K2C; settings: read-out: apparent Kd; compound concentrations: 100 nM and 1000 nM (sheet 'Samples'), CATDS: 6.71745626151799E-2; n = 1
# [19] = tested on: RIPK3; settings: read-out: apparent Kd; compound concentrations: 100 nM and 1000 nM (sheet 'Samples'), CATDS: 7.1422785641186204E-2; n = 1
# [20] = tested on: TNK1; settings: read-out: apparent Kd; compound concentrations: 100 nM and 1000 nM (sheet 'Samples'), CATDS: 0.18276083287815401; n = 1
# [21] = tested on: TP53RK; settings: read-out: apparent Kd; compound concentrations: 100 nM and 1000 nM (sheet 'Samples'), CATDS: 6.3683372655405995E-2; n = 1
# [22] = tested on: YES1; settings: read-out: apparent Kd; compound concentrations: 100 nM and 1000 nM (sheet 'Samples'), CATDS: 0.118526844217484; n = 1
# [23] = tested on: DDR2; settings: read-out: apparent Kd, n = 1
# [24] = tested on: FLT3; settings: read-out: apparent Kd, compound concentrations: 100 nM and 1000 nM (sheet 'Samples'), n = 1
# [25] = tested on: CSNK1E; settings: read-out: apparent Kd; compound concentrations:100 nM and 1000 nM (sheet 'Samples'); n = 1
# [26] = tested on: PIK3CD; settings: read-out: apparent Kd; compound concentrations:100 nM and 1000 nM (sheet 'Samples'); n = 1
# [27] = tested on: PKN3; settings: read-out: apparent Kd; compound concentrations:100 nM and 1000 nM (sheet 'Samples'); n = 1
# [28] = tested on: RPS6KA1; settings: read-out: apparent Kd; compound concentrations: 100 nM and 1000 nM (sheet 'Samples'), CATDS: 0.20748336668369699; n = 1
# [29] = tested on: CSNK2A1;CSNK2A3; settings: read-out: apparent Kd; compound concentrations: 100 nM and 1000 nM (sheet 'Samples'), CATDS: 0.299531148324096; n = 1
# [30] = tested on: CSNK2A2; settings: read-out: apparent Kd; compound concentrations: 100 nM and 1000 nM (sheet 'Samples'), CATDS: 0.294198980295866; n = 1
# [31] = compound concentrations:100 nM and 1000 nM (sheet 'Samples')
structure (smiles),measurement,setting,value
Cc1ccc2c(-c3ccnc(Nc4cccc(C(F)(F)F)c4)n3)c(-c3ccccc3)nn2n1 [GW829906X],potency estimated from few doses,"[1]; compound concentrations: 100 nM and 1000 nM (sheet 'Samples'), CATDS: 6.2224670805274301E-2",2130 nM
same,potency estimated from few doses,[2],606 nM
same,potency estimated from few doses,[3],1440 nM
same,potency estimated from few doses,[4],688 nM
same,potency estimated from few doses,[5]; CATDS: 8.8284377097412201E-2,839 nM
same,potency estimated from few doses,[6],165 nM
same,potency estimated from few doses,"[7]; compound concentrations: 100 nM and 1000 nM (sheet 'Samples'), CATDS: 6.8776353647753294E-2",1560 nM
same,potency estimated from few doses,[8],1680 nM
same,potency estimated from few doses,[9],174 nM
same,potency estimated from few doses,[10],1250 nM
same,potency estimated from few doses,[11],2500 nM
same,potency estimated from few doses,[12]; CATDS: 7.2475765263367006E-2,1350 nM
COc1cc(Nc2nccc(-c3c(-c4cccc(NC(=O)c5c(F)cccc5F)c4)nn4ncccc34)n2)cc(OC)c1OC [GSK327238A],potency estimated from few doses,"[13]; compound concentrations: 100 nM and 1000 nM (sheet 'Samples'), CATDS: 6.8880271318571995E-2",1830 nM
same,potency estimated from few doses,[14],926 nM
same,potency estimated from few doses,[15],1360 nM
same,potency estimated from few doses,[16],1580 nM
same,potency estimated from few doses,[17],1270 nM
same,potency estimated from few doses,[5]; CATDS: 7.1692025023195896E-2,1650 nM
same,potency estimated from few doses,[18],1960 nM
same,potency estimated from few doses,[12]; CATDS: 0.140384770008642,450 nM
same,potency estimated from few doses,[19],1660 nM
same,potency estimated from few doses,[20],305 nM
same,potency estimated from few doses,[21],2300 nM
same,potency estimated from few doses,[22],592 nM
COC(=O)Nc1nc2ccc(Oc3ccc(NC(=O)Nc4cccc(Cl)c4)cc3)cc2[nH]1.Cl [GW589961A],potency estimated from few doses,"[13]; compound concentrations: 100 nM and 1000 nM (sheet 'Samples'), CATDS: 0.527903704232491",199 nM
same,potency estimated from few doses,"[23]; compound concentrations: 100 nM and 1000 nM (sheet 'Samples'), CATDS: 0.19207540013006",1550 nM
same,potency estimated from few doses,[24]; CATDS: 0.237161124657183,874 nM
same,potency estimated from few doses,[12]; CATDS: 0.213543633827599,1140 nM
Cc1cn(-c2cc(NC(=O)c3ccc4c(c3)CN(c3cncnc3)C[C@@H]4C)cc(C(F)(F)F)c2)cn1 [D2202-1],potency estimated from few doses,[13]; [31],494 nM
same,potency estimated from few doses,[23]; [31],915 nM
Cc1cccc2c(-c3ccncc3)c(-c3ccc(F)cc3)nn12.Cl [GW461487A],potency estimated from few doses,[1]; [31],605 nM
same,potency estimated from few doses,[25],879 nM
same,potency estimated from few doses,[5]; CATDS: 0.14248163391639501,940 nM
same,potency estimated from few doses,[7]; [31],565 nM
same,potency estimated from few doses,[26],152 nM
same,potency estimated from few doses,[27],1420 nM
Nc1nc(-c2ccccc2F)c(-c2ccnc3ccccc23)s1 [GW560459X],potency estimated from few doses,"[1]; compound concentrations: 100 nM and 1000 nM (sheet 'Samples'), CATDS: 0.216607074037657",1180 nM
same,potency estimated from few doses,[5]; CATDS: 0.25122803409734401,843 nM
same,potency estimated from few doses,"[7]; compound concentrations: 100 nM and 1000 nM (sheet 'Samples'), CATDS: 0.38711156152007697",389 nM
same,potency estimated from few doses,[28],1320 nM
COc1ccc(CCNC2=NC(=O)/C(=C/c3ccc4ncccc4c3)S2)cc1 [RO4498476-000],potency estimated from few doses,[29],1610 nM
same,potency estimated from few doses,[30],1680 nM
same,potency estimated from few doses,[24]; CATDS: 0.44201063534771401,756 nM
COC(=O)Nc1nc2cc(Oc3ccc(NC(=O)Nc4ccccc4)cc3)ccc2[nH]1.Cl [GW694590A],potency estimated from few doses,"[13]; compound concentrations: 100 nM and 1000 nM (sheet 'Samples'), CATDS: 0.58971878257752297",426 nM
same,potency estimated from few doses,"[23]; compound concentrations: 100 nM and 1000 nM (sheet 'Samples'), CATDS: 0.43397569756313797",799 nM
